According to PubChem BioAssay AID1745848 (National Center for Advancing Translational Sciences (NCATS), 2022):
Out of some 2,100 compounds screened, about 940 (45%) were called active. Roughly 48% stayed inconclusive and do not appear here. Calls come from the whole dose curve; as a rule, active = well fitted inhibition curve with a large enough effect; inconclusive = small, poorly fitted or top-dose-only effect; inactive = no such curve, though single readings can be large or run the other way. The set was probably picked from earlier hits. The list shows a part of the results.
Potency is the fitted concentration of half-maximal effect.

Test: Confirmatory qHTS for Inhibitors of ATXN expression; note: nearly all actives have a fitted effect of over 65% in size
Conditions: ATXN2-luciferase reporter cells, luminescence, 24 h; series mostly up to 11.5 µM
Outline: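 A titration, incubated 24 h with reporter cells expressing ATXN2-luciferase. Luminescence (SteadyGlo) gives ATXN2 expression, multiplexed GF-AFC fluorescence gives viability; normalised to DMSO and medium-only wells.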
For `CCOC(=O)N1CCN(Cc2cc(Cl)c3cccnc3c2O)CC1`, the Potency was 1.58 µM (active). With `Cc1ccc2c(c1)N(C)/C(=C/c1cccc[n+]1C)S2` the Potency was 4.47 µM (active). In the case of `COc1nn(-c2ccccc2)c(=O)c(Cl)c1Cl`, the Potency is reported as 1.41 µM (active). In the case of `COc1cnc(-c2ccccn2)nc1Oc1ccc(Cl)c2ccccc12`, the Potency is reported as 3.16 µM (active). For `CCCC[C@@H](CNC)NC[C@H](NCCCCC1CCCCC1)C(C)C`, the Potency was 28.2 µM (active). With `COc1ccc2[nH]c3c(N4CCC(O)(c5cccc(C(F)(F)F)c5)CC4)ncnc3c2c1` the Potency was 2.82 µM (active). With `CCOc1cc(/C=C2\SC(=N)N(c3nccs3)C2=O)ccc1OCCN1CCOCC1` the Potency was 14.1 µM (active). With `NC(Cc1ccc(F)cc1)c1csc(Nc2cc(NCc3ccco3)ncn2)n1` (stereo not given) the Potency was “inactive”. With `O=C(c1cc(COc2cccc(C(F)(F)F)c2)on1)N1CCC(c2ccncc2)CC1` the Potency was “inactive”. With `CCNc1ccc(Br)cc(C(=O)/C=C/c2ccccc2Cl)c1=O` the Potency was “inactive”. For `COc1ccccc1C(=O)NNC(=S)NC(=O)c1ccco1`, the Potency was 6.31 µM (active). For `COc1cccc(/C=N/n2c(N)c(S(=O)(=O)c3cccs3)c3nc4ccccc4nc32)c1OC`, the Potency was 14.1 µM (active). With `Oc1c(Cl)cc(Cl)cc1/C=N/Nc1ncc(Br)cn1` the Potency was 2.51 µM (active). For `COc1ccc(CC(=O)N/N=C(\C)c2ccccn2)cc1`, the Potency was 11.2 µM (active). With `CN(C)CCNc1cccc2sc3ccc(O)cc3c(=O)c12` the Potency was 28.2 µM (active). For `c1ccc(Cn2c(-c3ccccc3)c[n+]3c2SCCC3)cc1`, the Potency was “inactive”. With `CCCCC(=O)NC(c1ccc(N(CC)CC)cc1)c1ccc2cccnc2c1O` (stereo not given) the Potency was 0.355 µM (active). For `CCC(C)N1C(=O)S/C(=C/c2ccc(Sc3nc4ccccc4[nH]3)o2)C1=O` (stereo not given), the Potency was 11.2 µM (active). In the case of `Cc1cc(N2CCN(C)CC2)ccc1NC(=O)c1ccc(-c2ccc(Cl)cc2)o1`, the Potency is reported as 14.1 µM (active). For `Cc1nc(SCC(=O)Nc2ccc(S(=O)(=O)N3CCOCC3)cc2)c2c(C)c(C)sc2n1`, the Potency was 3.98 µM (active). With `Cc1cc2oc3ccc(NCCC4CCCN4C)cc3c(=O)c2cc1C` (stereo not given) the Potency was 31.6 µM (active). With `NNC(=O)/C(=N/Nc1ccccc1)S(=O)(=O)c1ccc(Cl)cc1` the Potency was 4.47 µM (active). With `O=C(C1CCCCC1)N1CCN(c2ccnc3cc(Cl)ccc23)CC1` the Potency was 3.98 µM (active). For `COc1cc(/C=N/Nc2snc(SC)c2C#N)cc(OC)c1OC`, the Potency was 3.16 µM (active). With `Clc1ccc(COC(Cn2ccnc2)c2ccc(Cl)cc2Cl)c(Cl)c1` (stereo not given) the Potency was 2.82 µM (active). In the case of `CCC(=O)NC(c1ccc(Cl)cc1Cl)c1ccc2cccnc2c1O` (stereo not given), the Potency is reported as 1.26 µM (active). With `Cc1ccc(/C=N/NC(=O)C2=NNC(c3ccccc3)(c3ccccc3)C2)c(O)c1` the Potency was 2.82 µM (active). With `Cc1ccsc1/C=C/C1=Cc2c(sc(NC(=O)CSc3n[nH]c(N)n3)c2C#N)C(C)(C)C1` the Potency was “inactive”. In the case of `COc1cccc(/C=N/NC(=O)c2cc(-c3ccccn3)nc3ccccc23)c1O`, the Potency is reported as 2.82 µM (active). In the case of `Cc1cc(O)c(C(C)C)cc1N=Cc1ccccc1[N+](=O)[O-]`, the Potency is reported as “inactive”. With `Cc1ccc(/C=C2/SC(=S)N(CCCC(=O)Nc3cc([N+](=O)[O-])ccc3O)C2=O)cc1` the Potency was 31.6 µM (active). In the case of `C/C(=N\Nc1cc(N2CCOCC2)nc(C)n1)c1cccc([N+](=O)[O-])c1`, the Potency is reported as “inactive”. For `COCCCNCCCOc1ccc(Cl)cc1C(C)(C)C`, the Potency was 15.8 µM (active). With `O=C1/C(=C/c2ccncc2)CCC/C1=C\c1ccncc1` the Potency was 5.62 µM (active). With `COc1ccc(Cl)cc1C(Nc1cccnc1)c1ccc2cccnc2c1O` (stereo not given) the Potency was 12.6 µM (active). For `O=C(/C=C/Nc1ccc(S(=O)(=O)Nc2ncccn2)cc1)c1ccc(Cl)c(Cl)c1`, the Potency was “inactive”. For `COc1ccc(C2CC(c3ccccc3C(F)(F)F)=NN2c2ccc(S(N)(=O)=O)cc2)cc1` (stereo not given), the Potency was 25.1 µM (active). In the case of `Cc1ccc(Nc2c(-c3ccccn3)nc3cccc(C)n23)cc1`, the Potency is reported as 3.16 µM (active). With `Cc1ccccc1C(=O)/C(C#N)=N/Nc1c(C)n(C)n(-c2ccccc2)c1=O` the Potency was 3.55 µM (active). In the case of `CCOc1ccc2[nH]c3c(NCCc4ccc(OC)c(OC)c4)ncnc3c2c1`, the Potency is reported as 15.8 µM (active). In the case of `CCc1nc2ccccc2c(C(=O)OCC(=O)Nc2cccc(S(=O)(=O)NC3=NCCCCC3)c2)c1C`, the Potency is reported as 17.8 µM (active). In the case of `Cc1cc(NC(c2cccnc2)c2ccc3cccnc3c2O)no1` (stereo not given), the Potency is reported as 2.82 µM (active). For `CCN1C(=O)C(CC(=O)Nc2ccc(OC)cc2)N(CCc2ccc(F)cc2)C1=S` (stereo not given), the Potency was 2.82 µM (active). With `O=c1oc2ccccc2c(O)c1Cc1cc(Cl)c2cccnc2c1O` the Potency was 15.8 µM (active). With `CCOC(=O)c1cnc(-n2nc(C)cc2C)nc1NNc1cc(C)nc(-c2ccccc2)n1` the Potency was 3.55 µM (active). In the case of `O=c1cc(N2CCN(c3cccc(Cl)c3)CC2)[nH]c(=O)n1C1CCCCC1`, the Potency is reported as 0.355 µM (active). For `Cc1cc(C)nc(NNS(=O)(=O)c2ccc(F)c(Cl)c2)n1`, the Potency was “inactive”. In the case of `O=C(NN=C(c1ccccc1)c1ccccn1)c1ccccc1`, the Potency is reported as 2.24 µM (active). In the case of `CC(C(=O)c1ccc(-c2ccccc2)cc1)[n+]1cccc(NC(=O)c2ccccc2)c1` (stereo not given), the Potency is reported as “inactive”. In the case of `Cc1ccccc1N=Nc1ccc(O)c2ncccc12`, the Potency is reported as 1.41 µM (active). For `CC(C)CC(N)c1csc(Nc2ccc(C(=O)N(C)Cc3ccccc3)cn2)n1` (stereo not given), the Potency was 12.6 µM (active). For `Cc1cccc(OCCCC(=O)Nc2nccs2)c1`, the Potency was 3.16 µM (active). In the case of `O=C(/C=C/c1ccccc1)c1cc(Br)ccc(=O)c1O`, the Potency is reported as 28.2 µM (active). With `O=C(Nc1ccc2c(c1)CCC2)C1CCN(c2c3c(nc4ncnn24)CCC3)CC1` the Potency was 7.94 µM (active). In the case of `CCOC(=O)c1c(SCCN2CCCC2)n(-c2ccccc2)c(=S)n(-c2ccccc2)c1=O`, the Potency is reported as 2.24 µM (active). For `Cn1nnnc1Sc1ncnc2scc(-c3ccsc3)c12`, the Potency was 14.1 µM (active). For `CC(=O)c1cccc(-c2csc3ncnc(Sc4nnnn4C)c23)c1`, the Potency was 11.2 µM (active). In the case of `CCCCn1c2ccc(F)cc2c2nnc(NN)nc21`, the Potency is reported as 28.2 µM (active). With `COc1ccc(-c2oc3c(OC)c(OC)c(OC)c(O)c3c(=O)c2OC)cc1OC` the Potency was 10 µM (active). For `CCOC(=O)[C@H]1[C@H]2COc3ccc(OC)cc3[C@@H]2N2C(=O)c3cc(OC)c(OC)cc3NC(=O)[C@@]12C`, the Potency was “inactive”. With `Oc1ccc(C2CNCc3sccc32)cc1O` (stereo not given) the Potency was “inactive”. For `O=C(Nc1nc(-c2ccccn2)cs1)c1ccccc1-n1cnnn1`, the Potency was 2 µM (active). For `Cc1cc(C)cc(NC(=O)CSc2nc3nc(C)cc(C)c3c(=O)[nH]2)c1`, the Potency was 28.2 µM (active). With `COc1cccc(/C=N/Nc2ncnc3c2ncn3Cc2ccccc2)c1O` the Potency was 0.708 µM (active). For `O=C(Nc1ccccc1Cl)N1CCCN(c2nc(-c3ccccc3)ns2)CC1`, the Potency was 15.8 µM (active). For `O=c1c2ccccc2sc2nc(CCl)nn12`, the Potency was 3.16 µM (active). For `Oc1ccc(CN2CCC(Cc3ccccc3)CC2)c2cccnc12`, the Potency was 0.891 µM (active). For `Cc1ccc(N=Nc2ccc(O)c3ncccc23)cc1`, the Potency was 3.16 µM (active). For `COc1cc(OC)cc(-c2cc3nc(C)c(CCC(=O)O)c(C)n3n2)c1`, the Potency was 0.562 µM (active). In the case of `O=C(Nc1nnc(C2CC2)o1)c1ccc(S(=O)(=O)N2CCCc3ccccc32)cc1`, the Potency is reported as 7.08 µM (active). With `Cc1nnc(SCC(N)=O)n1CC1CCCO1` (stereo not given) the Potency was “inactive”. With `O=C(C(Br)=Cc1ccccc1)c1ccccc1` the Potency was 10 µM (active). In the case of `CC(C)n1c(NCc2cc(Cl)ccc2O)nc2ccccc21`, the Potency is reported as “inactive”. In the case of `Oc1c(C(Nc2nccs2)c2ccc(C(F)(F)F)cc2)ccc2cccnc12` (stereo not given), the Potency is reported as 1.78 µM (active). With `COc1ccc(-c2csc3ncnc(Sc4nnnn4C)c23)cc1` the Potency was 3.16 µM (active). In the case of `COc1ccc(/C=C2\SC(=S)N(CCCC(=O)Nc3ccccn3)C2=O)cc1OC`, the Potency is reported as 14.1 µM (active). In the case of `COc1ccc(N2CCN(C(=O)c3cc4c(C)nc5ccccc5c4o3)CC2)cc1`, the Potency is reported as 25.1 µM (active). For `OC(c1cc(F)cc(Cl)c1)c1ncc(-c2cccc(C(F)(F)F)c2)[nH]1` (stereo not given), the Potency was 3.16 µM (active). In the case of `CCCCC(=O)NC(c1ccccc1)c1ccc2cccnc2c1O` (stereo not given), the Potency is reported as 2.82 µM (active). In the case of `O=C(NNC(=O)C12CC3CC(CC(C3)C1)C2)c1ccccn1`, the Potency is reported as 8.91 µM (active). For `O=C(CN1C(=O)c2ccccc2S1(=O)=O)c1ccc(Cl)cc1Cl`, the Potency was 0.891 µM (active). For `O=C(CN1C(=O)c2ccccc2S1(=O)=O)Nc1ncc(Cl)cc1Cl`, the Potency was 2.82 µM (active). In the case of `Cc1cccc(C2=NN(c3ccccc3)[C@H](CO)[C@H]2c2ccc(Cl)cc2)c1`, the Potency is reported as “inactive”. With `COc1ccccc1N1CCN(Cc2ccc(O)c3ncccc23)CC1` the Potency was 0.562 µM (active). For `Cc1ccc(NC(=O)CNc2cccc(Br)c2)cc1S(=O)(=O)N1CCOCC1`, the Potency was “inactive”. In the case of `CC(CCc1ccccc1)NC(=O)c1ccc(C(=O)NC(C)CCc2ccccc2)cc1` (stereo not given), the Potency is reported as 1.58 µM (active). In the case of `O=C(CSCC(=O)Nc1ccccc1)N/N=C/c1c(O)ccc2ccccc12`, the Potency is reported as 0.708 µM (active). In the case of `CN1CCN(c2cc(-c3cc(O)c4ncccc4c3)ccn2)CC1`, the Potency is reported as 12.6 µM (active). For `O=S(=O)(c1ccc(Cl)cc1)N1CCN(Cc2ccc(O)c3ncccc23)CC1`, the Potency was 3.55 µM (active). With `Cc1c(N/N=C(\C#N)C(=O)c2ccc(Cl)cc2)c(=O)n(-c2ccccc2)n1C` the Potency was 1.12 µM (active). With `CC[n+]1c(C=C2C=C(C)OC(C)=C2)sc2ccccc21` the Potency was 6.31 µM (active). With `Cc1cc2sc3ccc(C#CC4(O)CCCCC4)cc3c(=O)c2cc1C` the Potency was “inactive”. In the case of `COc1cccc(OC)c1C(=O)OCC(=O)NC(=O)NCc1ccccc1`, the Potency is reported as “inactive”. With `O=C(COc1ccc(Cl)cc1)N/N=C/c1cccc2cccnc12` the Potency was 25.1 µM (active). With `COc1cccc2c1C(CO)N1C(C#N)C3CC(C(=O)O)C(C1C2)N3C` (stereo not given) the Potency was 0.282 µM (active).
